Values joined by “and” are separate entries in the source; they are usually repeats but may differ in a detail not shown here. Equal entries are not always repeated. About 83,000 compounds went through this panel and 20% of them were active in at least one assay; those are over-represented in the sample as a whole.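 48-hour exposure, single concentration, 96-well plates; percent growth endpoint where 0 means no net growth. Active: below 10.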 A number with no mark means an inactive call. Active and inactive are the calls of the source.

The test system of the assay is HL-60(TB) leukemia. Kind of assay: NCI-60 one-dose screen, 48 h (100 = growth as untreated, 0 = no growth, -100 = all killed). Particulars: 10 µM unless noted.
`Fc1ccc(CNc2cccc3[nH]c(C(F)(F)F)nc23)cc1`: the growth was 55%.

On to `Cc1ccsc1-c1ccc2c(c1)COC2(CCCN(C)C)c1ccc(F)cc1` (stereo unspecified), for which the growth was 23%. With `CC(=O)c1cc(C)c(OC(=O)c2ccccc2)c(C)c1` the figure was 97.9%; with `CCN(CC)c1ccc2c(cc1=O)[C@@H](NC(C)=O)CCc1cc(OC)c(OC)c(OC)c1-2`, -56.8% (active). With `Nc1ccccc1SC(CC(=O)c1ccccc1)c1cccc([N+](=O)[O-])c1` (stereo unspecified) the figure was 96.8% and 88.5%. Regarding `COc1cc(-c2nc(/C=C3/C(=O)Nc4ccccc43)c3ccccn23)cc(OC)c1OC`, the growth was 89.6%. As for `Cn1cc(-c2noc(-c3cn(C)c4ncc(F)cc34)n2)c2ccccc21`, the growth was 85.5%.

On to `CC1(C)CC2(C)CC(=O)C1C(C(=O)O)C2C(=O)O` (stereo unspecified), for which the growth is 97.9%.

On to `O=C(OCCBr)c1ccc(Cl)c([N+](=O)[O-])c1`, for which the growth was 81.7%. As for `CC1(C(=O)O)NC(C(=O)O)Cc2c1[nH]c1ccccc21` (stereo unspecified), the figure is 99.8%; as for `CCC(C)(O)c1ccc(C)cc1` (stereo unspecified), 97.3%. With `Cc1ccc2c(c1)Sc1c(ccc3ccccc13)N2` the figure was 44.9%; with `O=c1[nH]c([C@@H]2CCCN2)nc2c1oc1ccc(Cl)cc12`, 101%; with `Oc1ccc(Cl)cc1Cc1cc(Cl)ccc1O`, 33.8%. With `Cc1[nH]c(=O)[nH]c(=O)c1CCSSCCc1c(C)[nH]c(=O)[nH]c1=O` the figure was 99.5%. Turning to `COc1ccc2sc3cccc(NCCN(C)C)c3c(=O)c2c1`, the growth is -49.5% (active).

Values taken from PubChem BioAssay (NCI).
